{"source": "the OligoGym collection", "data": [{"target": "MACROD1", "experiment": "pooled miR-30 sensor sort-seq; sequence = guide strand", "details": "shRNA", "values": [{"sequence": "TTCAGCCTGACAAAGTCCTTGC", "sensor-assay potency score (higher = more potent)": 0.08}, {"sequence": "TGCTTGTCCTTTTTATACCTGG", "sensor-assay potency score (higher = more potent)": -0.621}, {"sequence": "TCATTGAGCTGCTTGTCCTTTT", "sensor-assay potency score (higher = more potent)": -0.672}]}, {"target": "MAD2L2", "experiment": "pooled miR-30 sensor sort-seq; sequence = guide strand", "details": "shRNA", "values": [{"sequence": "TGAGACAACAGCGAGTCTGAGC", "sensor-assay potency score (higher = more potent)": -0.635}, {"sequence": "TTTAGTGGTATCAGCCGGGGGT", "sensor-assay potency score (higher = more potent)": -0.467}, {"sequence": "TTCCACGTAAAGCTGCATCTTT", "sensor-assay potency score (higher = more potent)": -0.0388}, {"sequence": "TGTACTTCTTGCGTTTCTGGAA", "sensor-assay potency score (higher = more potent)": -0.3}, {"sequence": "TTTTTAGTGGTATCAGCCGGGG", "sensor-assay potency score (higher = more potent)": -0.778}, {"sequence": "TTTTAGTGGTATCAGCCGGGGG", "sensor-assay potency score (higher = more potent)": -1.07}, {"sequence": "TTTCTCCACATCATTCTTCTCC", "sensor-assay potency score (higher = more potent)": -0.203}, {"sequence": "TTGTACTTCTTGCGTTTCTGGA", "sensor-assay potency score (higher = more potent)": -0.29}, {"sequence": "TCCACATGAGACAACAGCGAGT", "sensor-assay potency score (higher = more potent)": -1.88}, {"sequence": "TATACTGATTCAGCTCCGGGTG", "sensor-assay potency score (higher = more potent)": -0.735}, {"sequence": "TTTATCCAAAATCACCACCACC", "sensor-assay potency score (higher = more potent)": -1.44}, {"sequence": "TGGATCTTCTCCATGTTGCGAG", "sensor-assay potency score (higher = more potent)": -0.717}]}, {"target": "MAFG", "experiment": "pooled miR-30 sensor sort-seq; sequence = guide strand", "details": "shRNA", "values": [{"sequence": "TAGATCTTTAATAACCTCCATC", "sensor-assay potency score (higher = more potent)": -0.748}, {"sequence": "TTTATCGGGGACACACTCTAGC", "sensor-assay potency score (higher = more potent)": -0.0679}, {"sequence": "TTTACTATTGTGATGACGCTGG", "sensor-assay potency score (higher = more potent)": 0.761}, {"sequence": "TTAGCAATAAATACTGCGCAGG", "sensor-assay potency score (higher = more potent)": -0.418}, {"sequence": "TATATAAAAACTAAACTCCAAC", "sensor-assay potency score (higher = more potent)": -1.06}, {"sequence": "TCGAGCTCCAGCTTCATGCTGG", "sensor-assay potency score (higher = more potent)": -0.0457}, {"sequence": "TTTAGCAATAAATACTGCGCAG", "sensor-assay potency score (higher = more potent)": -0.617}, {"sequence": "TTATATATCACAAACATACACT", "sensor-assay potency score (higher = more potent)": -0.989}, {"sequence": "TACTATTGTGATGACGCTGGTG", "sensor-assay potency score (higher = more potent)": 0.19}, {"sequence": "TATAATTAATTTAATAACTTTG", "sensor-assay potency score (higher = more potent)": -0.864}, {"sequence": "TTCTATTATACTTTCTTCCCTT", "sensor-assay potency score (higher = more potent)": -0.191}, {"sequence": "ATAATGTCTGATAACTCTGTGT", "sensor-assay potency score (higher = more potent)": -0.547}]}, {"target": "MAF", "experiment": "pooled miR-30 sensor sort-seq; sequence = guide strand", "details": "shRNA", "values": [{"sequence": "TTCAGCTCGCGCACAGACATGG", "sensor-assay potency score (higher = more potent)": -0.726}, {"sequence": "AACTTCTCGTATTTCTCCTTGT", "sensor-assay potency score (higher = more potent)": -0.264}, {"sequence": "TTTTCTCGGAAGCCGCTGCTCA", "sensor-assay potency score (higher = more potent)": -0.816}, {"sequence": "TGCTGCACCCTCTTGAAGCGGC", "sensor-assay potency score (higher = more potent)": -0.694}, {"sequence": "TAGCCGGTCATCCAGTAGTAGT", "sensor-assay potency score (higher = more potent)": -1.7}, {"sequence": "TCGACTTGCTGCAGCAGCTGGT", "sensor-assay potency score (higher = more potent)": -0.659}, {"sequence": "TTGAGGTGGTCGACTTGCTGCA", "sensor-assay potency score (higher = more potent)": -0.511}, {"sequence": "TCATCCAGTAGTAGTCTTCCAG", "sensor-assay potency score (higher = more potent)": -0.918}, {"sequence": "TTTCAGGGTCCGCCTCTTCTGC", "sensor-assay potency score (higher = more potent)": -1.55}, {"sequence": "TCCCTCTCGCGCACCAGCCTGG", "sensor-assay potency score (higher = more potent)": -1.61}]}, {"target": "MAGEA2B", "experiment": "pooled miR-30 sensor sort-seq; sequence = guide strand", "details": "shRNA", "values": [{"sequence": "TAGTGTATGGTGCAGGACTTTC", "sensor-assay potency score (higher = more potent)": -1.11}, {"sequence": "TCTGAGGACACTCTCCAGCATT", "sensor-assay potency score (higher = more potent)": -1.1}, {"sequence": "TTGATGGTAGTCGAGAAGCTGG", "sensor-assay potency score (higher = more potent)": -0.963}]}]}
